Data: PubChem BioAssay (NCATS)
Records with an inconclusive call do not appear. Where a call stands in place of a potency, no number is given. Values without a mark were called inactive. Active and inactive are the calls of the source. The call rests on the fitted dose curve; in most records, active means well fitted cell-killing curve with a large enough effect; inconclusive means small, poorly fitted or top-dose-only effect, or effect the other way; inactive means flat fitted curve, though single readings scatter.

Each compound was assayed on SKOV3 (assay: Primary qHTS to identify gynecologic anti-cancer compounds using libraries of approved drugs and bioactive compounds (AID 1345084; further: nearly all actives have a fitted effect of over 55% in size)). Details: Gynecologic cancer cell panel viability, ATPlite luminescence, 48 h; series mostly up to 57.5 µM.
Summary of the method: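 Luminescence from the ATPlite ATP-monitoring reagent indicates viable cell number; lower signal means cytotoxicity. Cells received compound 16 h after seeding and were exposed for 48 h across five concentrations.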
Potency means the concentration at half of the fitted maximal effect.

Structure (SMILES) | Potency | activity change, negative = cytotoxicity
CC(C)CNc1ccnc(NCc2csc(-c3ccccc3)n2)n1 | 11.2 µM (active) | 
COc1ccnc(CS(=O)c2nc3ccc(OC(F)F)cc3[nH]2)c1OC (centres undefined) | inactive | 
Cc1c(C(=O)Nc2ccc(N3C[C@@H](C)O[C@@H](C)C3)nc2)cccc1-c1ccc(OC(F)(F)F)cc1 | inactive | 
Cc1cc(-c2ncc(CC(=O)Nc3ccc(-c4cnccn4)cn3)cc2C)ccn1 | 39.8 µM (active) | 
Clc1ccc(C2(c3ccc(-c4cn[nH]c4)cc3)CCNCC2)cc1 | 31.6 µM (active) | 
CC[C@H](CC#N)OC(=O)N[C@@H](C)c1cccc(NC(=O)Nc2ccc(-c3cnco3)c(OC)c2)c1 | 6.31 µM (active) | 
CCN(CCO)CCCOc1ccc2c(Nc3cc(CC(=O)Nc4cccc(F)c4)[nH]n3)ncnc2c1 | inactive | 
N#CC1(c2cccc(C(=O)Nc3cc(Oc4ccc5nc(NC(=O)C6CC6)sc5n4)ccc3F)c2Cl)CC1 | 20 µM (active) | 
O=C(CCCN1CCN(c2ccc(F)cc2)CC1)NC1c2ccccc2CSc2ccccc21 (centres undefined) | inactive | 
O=C(Nc1cccc2c(=O)cc(-c3nn[nH]n3)oc12)c1ccc(OCCCCc2ccccc2)cc1 | inactive | 
COc1nccc(-c2c(-c3ccc(F)cc3)ncn2C2CCC(O)CC2)n1 (centres undefined) | inactive | 
CN[C@@H](C)[C@H]1[C@H](O)C[C@@]2(C)[C@@H]3CC[C@H]4C(C)(C)[C@@H](NC)CC[C@@]45C[C@@]35CC[C@]12C |  | 0% [at 11.6 µM]
O=C1NC(=O)C(c2cnc3ccccn23)=C1c1cn2c3c(cccc13)CN(C(=O)N1CCOCC1)CC2 | 1.41 µM (active) | 
O=C(Nc1ccc(OC(F)(F)F)cc1)c1sccc1NCc1ccnc2ccccc12 | inactive | 
CC(=O)Nc1cccc(-n2c(=O)n(C3CC3)c(=O)c3c(Nc4ccc(I)cc4F)n(C)c(=O)c(C)c32)c1 | inactive | 
Cc1cnc(CNC(=O)c2c(=O)c3ccc(N4CCCN(C)CC4)nc3n3c2sc2ccccc23)cn1 |  | -5.43% [at 11.6 µM]
COc1ccc(-c2nc3ccc(C4=NNC(=O)CC4C)cc3[nH]2)cc1 (centres undefined) | 35.5 µM (active) | 
CN(C)CCCNC(=O)c1ccc(-c2cc(O)c3ncccc3c2)cc1 | inactive | 
COc1nccc(-c2c(-c3ccc(F)cc3)ncn2C2CCNCC2)n1 | inactive | 
